GASC-1 inh – inhibitors of human GASC-1 (JMJD2C) demethylase; Q9H3R0; GST-JMJD2C(1-420) H3K9me3 demethylation, DELFIA europium; inhibition, % at 2.35 µM; hit rate 0.069% among 330,000;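 active = more than half of a compound's replicate wells show inhibition beyond 50%, single wells judged on their own value; inconclusive = some, but no more than half, of replicates pass 50% inhibition; inactive = no replicate passes 50% inhibition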;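 note: signal counts dimethyl H3K9 product captured on neutravidin plate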
Target sequence (Q9H3R0 1-420 limits assumed): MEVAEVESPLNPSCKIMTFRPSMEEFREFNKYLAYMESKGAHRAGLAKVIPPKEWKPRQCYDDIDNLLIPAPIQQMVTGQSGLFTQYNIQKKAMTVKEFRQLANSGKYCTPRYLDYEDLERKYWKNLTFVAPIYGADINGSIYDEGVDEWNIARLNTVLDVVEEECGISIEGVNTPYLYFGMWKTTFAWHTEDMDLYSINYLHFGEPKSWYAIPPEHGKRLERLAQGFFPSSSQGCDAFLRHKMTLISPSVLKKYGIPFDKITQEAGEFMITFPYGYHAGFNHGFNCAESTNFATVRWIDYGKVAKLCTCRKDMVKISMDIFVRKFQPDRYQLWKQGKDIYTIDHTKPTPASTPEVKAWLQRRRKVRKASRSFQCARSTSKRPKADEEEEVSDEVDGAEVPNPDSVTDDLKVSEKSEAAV
SUMO Mot1 rescue – SUMOylation pathway inhibition by Mot1-301 growth rescue | S. cerevisiae Mot1-301 growth rescue, ATP luminescence, 38.5C; percent above DMSO median, 100 means doubled | growth rescue, % at 18.8 µM | hit rate 1% among 320,000 | AID 2716;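 active = every valid replicate shows activation above 250% relative to neutral control wells; inactive = the rest, any valid replicate at or below 250%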
p-CIP stab down – lowers stability of the mouse p/CIP coactivator protein | Q05BA5 | F442A p/CIP-EGFP cells, EGFP fluorescence, 16 h | decrease of EGFP signal, % at 10 µM | hit rate 0.01% among 290,000 | AID 1984;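 active = EGFP signal decrease of at least 30% at 10 µM or well 3 SD below plate mean, unless failing retest; inactive = the rest, including hits failing retest or dose response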
HDAC3 inhib – inhibitors of human histone deacetylase 3 | recombinant HDAC3, fluorogenic peptide/trypsin coupled, fluorescence | inhibition, % at 8.3 µM | hit rate 0.15% among 320,000 | AID 2718; in the data active = inhibition above about 26%, passing the limit was not always enough; inconclusive = no clear call, values can overlap the other calls
PHOSPHO1 block – PHOSPHO1 (human) inhibition | Q8TCT1 | recombinant PHOSPHO1, absorbance phosphatase assay | inhibition, % at 13.3 µM | hit rate 1.1% among 290,000 | AID 1565; in the data active = inhibition above about 60%
PvdQ acylase – P. aeruginosa PvdQ acylase inhibition; purified PvdQ acylase, fluorescence plate reader; inhibition, % at 10 µM; hit rate 0.063% among 340,000; AID 488965; in the data active = inhibition above about 30%, passing the limit was not always enough; inconclusive = no clear call, values can overlap the other calls
Numbers stand for hits; i = inactive; ? = inconclusive; nt = not tested or not shown; ! = not active in a repeat. The list is not random: actives were taken first. Their share in the collection is about 2.2%.

SMILES | GASC-1 inh | SUMO Mot1 rescue | p-CIP stab down | HDAC3 inhib | PHOSPHO1 block | PvdQ acylase
O=c1[nH]c(=O)n(CCC2=CCCCC2)c(O)c1/C=N/Nc1ccccc1 | i | 291.4 | i | i | i | i
CN1CCN(c2ccc(NC(=O)C(C)(C)C)cc2)CC1 | i | i | i | i | i | i
Cn1ncnc2c(=O)n(C)c(=O)nc1-2 | 81.0 | i | i | i | 78.7 | i
OC1/C(=C/c2ccccc2F)N2CCC1CC2 (stereo unspecified) | i | i | i | i | i | i
NCCc1ccc(OCc2ccccc2)c(OCc2ccccc2)c1 | i | i | nt | i | nt | i
N=C(N)c1c(O)n(C2CCCCC2)c(=O)n(C2CCCCC2)c1=O | i | i | i | 28.4 | i | i
c1ccc(-c2ccncc2)cc1 | nt | nt | nt | nt | nt | i
CC1C(OC(=O)CCC(=O)NC(C)(C)CO)O[C@H]2OC3(C)CC[C@H]4[C@H](C)CCC1C24OO3 (stereo partly specified) | i | i | i | i | i | i
CN1CCN(c2c(C#N)c(C(F)(F)F)nn2C)CC1 | i | i | i | i | i | i
Clc1ccc2c(c1)C(c1ccccc1Cl)=NCc1nnc(N3CCN(CCOc4ccccc4)CC3)n1-2 | i | 345.6 | i | i | i | i
CCOP(=S)(OCC)SCSP(=S)(OCC)OCC | nt | nt | nt | nt | nt | i
O=c1[nH]c(=S)n(C2CC2)c(O)c1/C=N/Nc1ccccc1 | i | 282.1 | i | nt | i | i
Cn1c[n+](C)cc1C(O)c1ccccc1 (stereo unspecified) | i | i | i | i | 96.3! | i
Cc1ccc(N2C(=O)NC(=O)/C(=C\c3cccn3C(C)(C)C)C2=O)cc1 | i | i | i | i | 60.0 | i
C[n+]1ccc(-c2ccncc2)cc1 | i | i | i | i | 91.7 | i
CN1CCN(c2cc(N3CCCC3)c([N+](=O)[O-])cc2F)CC1 | i | 332.2 | i | i | i | i
COc1ccc(CC(C)Nc2cccc(F)c2)cc1 (stereo unspecified) | i | i | i | i | nt | 36.3
CCC(C)n1c(O)c(C=NCCc2ccccc2)c(=O)[nH]c1=S (stereo unspecified) | i | i | i | i | i | i
O=c1c(C=NCc2cccs2)c(O)n(C2CCCCC2)c(=O)n1C1CCCCC1 | i | i | i | i | i | i
CC(=O)O[C@H]1CC[C@@]2(C)C(=CC[C@@H]3[C@@H]2CC[C@]2(C)C(=O)CC[C@@H]32)C1 | nt | 483.0 | nt | i | nt | i
Fc1cccc(CNCCc2c[nH]c3ccccc23)c1 | i | i | i | i | i | i
COc1cc(CC2C(=O)N(C)C(=O)N(C)C2=O)ccc1OCc1ccccc1 | 52.5 | i | i | i | i | i
Cc1ccc(N2C(=O)NC(=O)C3(Cc4ccccc4N4CCN(c5ccccc5)CC43)C2=O)cc1 (stereo unspecified) | i | i | i | i | 72.5 | i
O=S(=O)(F)c1ccc2nc(-c3cccc(Sc4ccccc4)c3)cc(Cl)c2c1 | i | i | i | i | i | i
Cc1ccc(N2C(=O)NC(=O)/C(=C/c3ccoc3)C2=O)cc1 | nt | nt | i | nt | i | i
SMILES | GASC-1 inh | SUMO Mot1 rescue | p-CIP stab down | HDAC3 inhib | PHOSPHO1 block | PvdQ acylase
O=C(c1ccc(Cl)cc1)C1CCCN(Cc2ccc3c(c2)OCCO3)C1 (stereo unspecified) | i | i | i | ? | i | i
Cc1cccc(CNCCc2c[nH]c3ccccc23)c1 | i | 285.6 | i | i | i | i
Cc1cccc(NP2(=O)NCCCN2)c1 | nt | nt | nt | nt | nt | i
O=C(c1ccc(-c2ccccc2)c(F)c1)C1CCCN(CCO)C1 (stereo unspecified) | i | i | i | i | 60.1 | i
OC(c1ccncc1)(c1ccc(F)cc1)c1ccc(F)cc1 | i | i | i | i | i | i
CCN1CCN(c2cc(N3CCCC3)c(F)cc2[N+](=O)[O-])CC1 | i | i | i | i | i | i
Clc1ccc2c(c1)C(c1ccccc1Cl)=NCc1nnc(N3CCN(CCSc4ccccc4)CC3)n1-2 | i | i | i | i | i | i
O=C1NC(=O)C(CCc2ccncc2)(CCc2ccncc2)C(=O)N1CCc1ccc(F)cc1 | i | i | i | i | i | i
COc1ccc(NC2=NCCCS2)cc1OC | i | i | i | i | i | i
O=c1[nH]c(O)c(N=Nc2cccc(S(=O)(=O)N3CCOCC3)c2)c(=O)[nH]1 | i | i | i | i | 60.0 | i
Cc1ccc(CN2C(=O)NC(=O)C3(Cc4c(nc5ccccn5c4=O)N4CCCCCC43)C2=O)cc1 (stereo unspecified) | i | i | i | i | i | i
COC(=O)C[C@]1(C(=O)OC)CN(C#N)N(c2ccc(Cl)cc2)C12c1ccccc1-c1ccccc12 | i | 411.8 | i | i | i | i
CN1C(=O)C(Cc2ccc(OCc3ccccc3)cc2)C(=O)N(C)C1=O | 50.5 | i | i | i | i | i
O=C1NC(=O)C(CCc2ccncc2)(CCc2ccncc2)C(=O)N1CCc1ccccc1 | i | i | i | i | 62.8 | i
CC(=O)O/C(=C1\CC2C3CC=C4CC(OC(C)=O)CCC4(C)C3CCC2(C)C1=O)C(F)(F)F (stereo unspecified) | nt | nt | nt | nt | nt | i
O=C(COc1ccc2ccc(=O)oc2c1)N1CCC(C(=O)O)(c2ccccc2)CC1 | i | i | i | i | i | i
FC(F)(F)c1ccc2c(c1)N(CCCN1CCN(CCCl)CC1)c1ccccc1S2 | i | i | i | i | 63.9 | i
C=CCn1c(O)c(/C=N/N2CCCCC2)c(=O)[nH]c1=O | i | i | i | i | i | i
Cc1ccccc1-n1c(O)c(/C=N/NC(=O)c2ccncc2)c(=O)[nH]c1=O | i | i | i | i | i | i
COc1ccc(C(=O)OC2C[C@H]3CC[C@H](C2)N3C)cc1OC (stereo partly specified) | nt | 326.5 | nt | i | nt | i
O=C1NC(=O)C(C(CC(=O)c2ccccc2)c2ccccc2)C(=O)N1 (stereo unspecified) | 53.1 | i | i | i | i | i
C=CCn1c(C)c(C=C2C(=O)NC(=O)NC2=O)c2ccccc21 | 50.1 | i | i | i | i | i
O=C(c1ccc(Cl)cc1)C1CCCN(Cc2ccc3ncccc3c2)C1 (stereo unspecified) | i | 257.8 | i | i | i | i
CCCNC(=O)N1CCC2(CC1)OCCO2 | i | i | i | i | 61.5 | i
CCC(C)n1c(O)c(/C=N/Nc2ccccc2)c(=O)[nH]c1=S (stereo unspecified) | i | 354.7 | i | i | i | i
CCC(C)C12CN3CCN(CC(C)(C3)C1O)C2 (stereo unspecified) | i | i | i | i | i | i
Cc1ccc2c(c1)N(C(=O)CCC(=O)N1CCC3(CC1)OCCO3)CC(C)O2 (stereo unspecified) | i | i | i | i | i | i
Cc1ccc2c(c1)C1CN(C)CCC1N2C(=O)/C=C/c1ccc2c(c1)OCO2 (stereo unspecified) | i | i | i | i | i | i
COc1cc2c(cc1OC)CC[N+](C)=C2 | i | i | i | i | i | i
CC(C)C(=O)Nc1ccc(N2CCN(C)CC2)c(F)c1 | i | 423.1 | i | nt | i | i

Compound activity as filed in PubChem BioAssay.
